# Values joined by “and” are separate entries in the source; they are usually repeats but may differ in a detail not shown here. Equal values may be shown once. Records with an inconclusive call do not appear. A call without a number means that no potency is given here. Active and inactive are the calls of the source. Calls follow the shape of the dose curve; as a rule, active = well fitted curve in the direction sought with a large enough effect; inconclusive = small, poorly fitted or top-dose-only effect, or another doubt; inactive = no such curve, though single readings can be large; an effect the other way counts as inactive or inconclusive.
# Assays:
# [1] = P-glycoprotein substrates identified in KB-8-5-11 adenocarcinoma cell line, qHTS therapeutic library screen (AID 1346987); also: nearly all actives have a fitted effect of over 65% in size
# How it was run: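 Steps: plate 500 KB-8-5-11 cells/well in DMEM + 10% FCS (colchicine removed); pin compounds in dose-response; incubate 72 h, 37 degree C, 5% CO2; add CellTiter-Glo, 5 min; read luminescence.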
# [2] = qHTS of pediatric cancer cell lines to identify multiple opportunities for drug repurposing: Primary screen for TC32 cells (AID 1347089); also: nearly all actives have a fitted effect of over 60% in size
# How it was run: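 Luminescent ATP read-out (CellTiter-Glo) of metabolically active TC32 cells after 48 h exposure. Concentration-response curves came from 11-point (MIPE, 0.78 nM–46 µM) or 8-point (NPC, 0.59 nM–46 µM) primary titrations; follow-up used 11 points.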
# [3] = qHTS of pediatric cancer cell lines to identify multiple opportunities for drug repurposing: Primary screen for SJ-GBM2 cells (AID 1347091)
# How it was run: (§1)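 Cell viability, CellTiter-Glo luminescence; 500-1,000 cells/well, 8- or 11-point titration, 48 h compound exposure at 37 degrees C, 5% CO2. Controls: DMSO neutral, bortezomib 2.3 µM final as positive.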
# [4] = qHTS of pediatric cancer cell lines to identify multiple opportunities for drug repurposing: Primary screen for A673 cells (AID 1347092); also: nearly all actives have a fitted effect of over 45% in size
# How it was run: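 Cell viability of A673 measured by CellTiter-Glo ATP luminescence after 48 hours compound exposure. Dilution series spanned 0.78 nM to 46 µM (MIPE, 11-point) or 0.59 nM to 46 µM (NPC, 8-point); bortezomib 2.3 uM positive control.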
# [5] = qHTS of pediatric cancer cell lines to identify multiple opportunities for drug repurposing: Primary screen for SK-N-MC cells (AID 1347093)
# How it was run: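 Metabolically active cells were quantified by ATP-dependent luminescence (CellTiter-Glo, 15 min at room temperature) following 48 h treatment. Cells had been plated at 500-1,000 per well and settled for 5 h beforehand.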
# [6] = qHTS of pediatric cancer cell lines to identify multiple opportunities for drug repurposing: Primary screen for BT-37 cells (AID 1347094)
# How it was run: (§2)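 500-1,000 cells/well; 5 h pre-incubation 37 °C/5% CO2; compound pinned; 48 h; CellTiter-Glo, 15 min RT; luminescence. MIPE 11-pt from 0.78 nM, NPC 8-pt from 0.59 nM final. Bortezomib 2.3 µM final as positive control.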
# [7] = qHTS of pediatric cancer cell lines to identify multiple opportunities for drug repurposing: Primary screen for NB-EBc1 cells (AID 1347095)
# How it was run: as §2
# [8] = qHTS of pediatric cancer cell lines to identify multiple opportunities for drug repurposing: Primary screen for U-2 OS cells (AID 1347096); also: nearly all actives have a fitted effect of over 50% in size
# How it was run: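 Cells (500-1,000/well) rested 5 h, then received compounds for 48 h; metabolically active cells were measured by CellTiter-Glo luminescence. Final concentrations spanned up to 46 µM (MIPE, 11-point) or 0.59 nM-46 µM (NPC, 8-point) in primary screens, 11-point in follow-ups.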
# [9] = qHTS of pediatric cancer cell lines to identify multiple opportunities for drug repurposing: Primary screen for Saos-2 cells (AID 1347097); also: nearly all actives have a fitted effect of over 40% in size
# How it was run: as §2
# [10] = qHTS of pediatric cancer cell lines to identify multiple opportunities for drug repurposing: Primary screen for DAOY cells (AID 1347090); also: nearly all actives have a fitted effect of over 55% in size
# How it was run: as §1
# [11] = NS1 protein of Zika virus - qHTS assay to identify small molecule inhibitors in human HEK 293 cells (AID 1347053); also: nearly all actives have a fitted effect of over 55% in size
# How it was run: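 HEK 293 cells, seeded 20 h at 37 C, were pretreated with compound 1 h, then infected with ZIKV MR766 (MOI = 0.5) for 24 h. NS1 was read by TR-FRET with two anti-NS1 antibodies, normalized to uninfected and infected wells.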
# Potency is read from the fitted curve at half-maximal effect.
SMILES,Potency [1],Potency [2],Potency [3],Potency [4],Potency [5],Potency [6],Potency [7],Potency [8],Potency [9],Potency [10],Potency [11]
CC(C)[C@H](O)C(=O)N[C@@H](C)C(=O)N[C@@H]1C(=O)N(C)CCc2ccccc21,inactive,inactive,inactive,23.5 µM (active),18.7 µM (active),inactive,inactive,inactive,–,–,–
CCCCC[C@H](O)C=C[C@H]1[C@H](O)CC(=O)[C@H]1CCCCCCC(=O)O,inactive,inactive,inactive,–,inactive,inactive,inactive,–,inactive,–,–
CO[C@H]1/C=C\O[C@@]2(C)Oc3c(C)c(O)c4c(O)c(c5c(nc6cc(C)ccn65)c4c3C2=O)NC(=O)C(C)=CC=C[C@H](C)[C@H](O)[C@@H](C)[C@@H](O)[C@@H](C)[C@H](OC(C)=O)[C@H]1C,inactive,inactive,inactive,inactive,–,inactive,inactive,–,–,inactive,–
COc1ccnc(CS(=O)c2nc3ccc(OC(F)F)cc3[nH]2)c1OC (configuration not stated),inactive,inactive,inactive,inactive,–,inactive,inactive,inactive,inactive,inactive,–
Cc1c(-c2cccc3c(CCCOc4cccc5ccccc45)c(C(=O)O)n(Cc4cccnc4)c23)c(COc2ccc(N3CCN([S+](=O)([O-])N(C)C)CC3)cc2)nn1C,inactive,–,–,23.5 µM (active),10.5 µM (active),–,–,inactive,–,23.5 µM (active),–
NC(=O)c1ncn([C@@H]2O[C@H](CO)[C@@H](O)[C@@H]2O)n1,inactive,inactive,inactive,inactive,–,inactive,–,inactive,inactive,inactive,–
NC[C@H]1O[C@H](O[C@@H]2[C@@H](O)[C@@H](O[C@H]3O[C@H](CO)[C@@H](O)[C@H](N)[C@@H]3O)[C@H](N)C[C@@H]2N)[C@H](O)[C@@H](O)[C@H]1O,inactive,–,inactive,inactive,–,inactive,inactive,inactive,inactive,inactive,–
CCNC(=O)c1noc(-c2cc(C(C)C)c(O)cc2O)c1-c1ccc(CN2CCOCC2)cc1,73.1 nM (active),–,0.332 µM (active),0.148 µM (active),0.0526 µM (active),0.137 µM (active),0.296 µM (active),–,–,0.235 µM (active),–
CN(C)CCOc1ccc(-c2nc(-c3ccc4c(c3)CCC4=NO)c(-c3ccncc3)[nH]2)cc1,inactive,inactive,23.5 µM (active),18.7 µM (active),–,30.6 µM (active),inactive,–,23.5 µM (active),–,–
NS(=O)(=O)c1ccc(Nc2nc(OCC3CCCCC3)c3[nH]cnc3n2)cc1,inactive,inactive,26.4 µM (active),23.5 µM (active),6.62 µM (active),–,–,–,16.6 µM (active),–,–
O=C1C(CCC(O)c2ccc(F)cc2)C(c2ccc(O)cc2)N1c1ccc(F)cc1 (configuration not stated),inactive,inactive,inactive,inactive,inactive,inactive,inactive,inactive,inactive,inactive,–
CC(C)=CCCC(C)=CCCC(C)=CCCC(C)=CCCC(C)=CCCC(C)=CCCC(C)=CCCC(C)=CCCC(C)=CCO,inactive,inactive,inactive,inactive,inactive,inactive,inactive,inactive,inactive,–,–
FC(F)(F)c1ccc(C=Cc2nc(COc3ccc(CCCCn4ccnn4)cc3)co2)cc1,inactive,–,0.0037 µM (active),–,0.0093 µM (active),0.0109 µM (active),–,inactive,0.0332 µM (active),0.0187 µM (active),–
COc1ccc(C=CC(=O)Nc2ccccc2C(=O)O)cc1OC,inactive,–,inactive,–,–,inactive,inactive,inactive,–,inactive,–
COC(=O)N1CCN(Cc2cccc(NC(=O)Nc3ccc(C)nc3)c2F)CC1,inactive,inactive,inactive,inactive,inactive,inactive,inactive,inactive,inactive,inactive,–
N#CC(=C1Nc2ccccc2S1)c1ccnc(OCc2ccc(CN3CCOCC3)cc2)n1,inactive,–,3.32 µM (active),0.0235 µM (active),0.0053 µM (active),0.306 µM (active),0.526 µM (active),–,0.0148 µM (active),0.0093 µM (active),–
C[C@@H]1CCO[C@H]2Cn3cc(C(=O)NCc4ccc(F)cc4F)c(=O)c(O)c3C(=O)N12,inactive,inactive,–,inactive,inactive,–,–,–,–,inactive,–
O=C(c1ccc(C(=O)N2CCC(N3CCCC3)CC2)c(Nc2ccccc2)c1)N1CCC(N2CCCC2)CC1,inactive,inactive,inactive,inactive,–,inactive,inactive,inactive,inactive,–,–
CN1N=C(N)c2cn([C@@H]3O[C@H](COP(=O)(O)O)[C@@H](O)[C@@H]3O)c3ncnc1c23,833 nM (active),4.15 µM (active),7.43 µM (active),3.72 µM (active),–,–,1.66 µM (active),–,2.09 µM (active),–,–
CN(CC=CC#CC(C)(C)C)Cc1cccc2ccccc12,inactive,inactive,–,–,–,inactive,–,inactive,–,inactive,–

SMILES,Potency [1],Potency [2],Potency [3],Potency [4],Potency [5],Potency [6],Potency [7],Potency [8],Potency [9],Potency [10],Potency [11]
CN1CCN(c2ncc(-c3cc(Cl)cc(Cl)c3Cl)c(N)n2)CC1,–,inactive,–,2.35 µM (active),–,3.06 µM (active),–,inactive,–,inactive,inactive
COc1cc2nccc(Oc3ccc(NC(=O)Nc4cc(C)on4)c(Cl)c3)c2cc1OC,11.8 µM (active) and 13 µM (active),–,14.8 µM (active),–,–,24.3 µM (active),13.2 µM (active),18.7 µM (active),14.8 µM (active),–,–
CC=C(C(=CC)c1ccc(O)cc1)c1ccc(O)cc1,–,inactive,20.9 µM (active),23.5 µM (active),11.8 µM (active),–,–,inactive,–,–,inactive
O=C1CCCC(=O)C1C(=O)c1ccc(C(F)(F)F)cc1[N+](=O)[O-],–,inactive,inactive,inactive,–,–,inactive,inactive,–,–,inactive
CN1CCC[C@H]1CCO[C@](C)(c1ccccc1)c1ccc(Cl)cc1,–,inactive,inactive,–,20.9 µM (active),inactive,inactive,inactive,–,–,inactive
C[C@H]1COC2=C1C(=O)C(=O)c1c2ccc2c1CCCC2(C)C,–,inactive,20.9 µM (active),inactive,–,–,–,inactive,–,inactive,inactive
Fc1ccc(C(c2ccc(F)cc2)N2CCN(CC=Cc3ccccc3)CC2)cc1,–,inactive,–,–,–,inactive,–,inactive,–,inactive,inactive
O=C(O)Cc1cccc(OCCCN(Cc2cccc(C(F)(F)F)c2Cl)CC(c2ccccc2)c2ccccc2)c1,–,inactive,23.5 µM (active),23.5 µM (active),6.62 µM (active),27.3 µM (active),23.5 µM (active),inactive,–,14.8 µM (active),inactive
c1cc(OCCN2CCCCC2)cc(-c2n[nH]c3ccc(-c4ncn[nH]4)cc23)c1,–,inactive,inactive,9.35 µM (active),16.6 µM (active),19.3 µM (active),inactive,inactive,inactive,–,inactive
O=C(O)C1=CO[C@@H](O[C@@H]2O[C@H](CO)[C@H](O)[C@H](O)[C@H]2O)[C@@H]2C(CO)=CC[C@H]12,–,inactive,inactive,inactive,inactive,inactive,inactive,inactive,–,inactive,inactive
OC(c1cc(C(F)(F)F)nc2c(C(F)(F)F)cccc12)C1CCCCN1 (configuration not stated),–,inactive,–,18.7 µM (active),–,–,inactive,–,–,inactive,10.5 µM (active)
CC(=O)OCC(=O)[C@@]12OC(C)(C)O[C@H]1C[C@H]1[C@@H]3C[C@H](F)C4=CC(=O)C=C[C@]4(C)[C@@]3(F)[C@@H](O)C[C@@]12C,–,inactive,inactive,inactive,–,inactive,inactive,inactive,–,–,inactive
CCNC(=O)Nc1ccc(Oc2ncnc(N)c2C=NOC)cc1Cl,–,inactive,5.26 µM (active),–,4.69 µM (active),inactive,2.64 µM (active),inactive,–,inactive,inactive
CC[C@H](C)n1cc(C)c2c(C(=O)NCc3c(C)cc(C)[nH]c3=O)cc(-c3ccc(N4CCNCC4)nc3)cc21,–,inactive,inactive,1.48 µM (active),0.59 µM (active),19.3 µM (active),inactive,inactive,18.7 µM (active),11.8 µM (active),inactive
CCCCC(F)(F)[C@@]1(O)CC[C@H]2[C@H](CC(=O)[C@@H]2CCCCCCC(=O)O)O1,–,inactive,inactive,inactive,inactive,inactive,inactive,inactive,inactive,inactive,inactive
CS(=O)(=O)c1ccc(C2=C(c3ccccc3)C(=O)OC2)cc1,–,inactive,inactive,inactive,inactive,inactive,inactive,inactive,inactive,–,inactive
Cc1cc(-c2ncc(CC(=O)Nc3ccc(-c4cnccn4)cn3)cc2C)ccn1,–,inactive,inactive,–,16.6 µM (active),–,–,inactive,–,–,inactive
CN1CCc2c(n(Cc3ccc(C(=O)NO)cc3)c3ccccc23)C1,–,inactive,16.6 µM (active),14.8 µM (active),9.35 µM (active),–,16.6 µM (active),inactive,inactive,–,inactive
COc1cc([C@H]2Oc3cc([C@H]4Oc5cc(O)cc(O)c5C(=O)[C@H]4O)ccc3O[C@H]2CO)ccc1O,–,inactive,–,23.5 µM (active),20.9 µM (active),inactive,–,inactive,–,–,inactive
NC(=O)c1noc([C@H](CCCC2CCCCC2)CC(=O)NO)n1,–,inactive,18.7 µM (active),9.35 µM (active),7.43 µM (active),21.7 µM (active),20.9 µM (active),inactive,–,14.8 µM (active),13.2 µM (active)
